Compound activity as filed in PubChem BioAssay.
In the library only some 9.5% were active in any assay of this set; here they are far more common.
NS1 function inh: influenza NS1 inhibition | Potency, µM (top dose mostly 46.1 µM), for inactives: top-dose activity, positive = more growth | 0.4% of 270,000 active; note: actives are rising curves; nearly all actives have a fitted effect of over 50% in size
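Compounds were scored for reversing the slow growth caused by influenza A NS1 in S. cerevisiae, measured by optical density at 600 nm. Assay medium contained 2% galactose at pH 6.0; NS1-free yeast of the same strain were the positive control.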
Pf growth 48h: inhibits P. falciparum growth in the first generation, 48 h; Potency, µM (highest dose often 28.7 µM), for the others: top-dose activity change, negative = inhibition, most hits filed as inhibitors; P. falciparum luciferase growth in erythrocytes, 48 h; 5.9% of 310,000 active; AID 504832; active = well fitted inhibition curve with a large enough effect; inconclusive = small, poorly fitted or top-dose-only effect, or another doubt; inactive = no such curve, though single readings can be large or run the other way; note: % is set by controls: 0 for no effect and ±100 for the full control effect
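Firefly luciferase activity from engineered P. falciparum reports growth; inhibitors lower the luminescent signal. Cultures contained 2% hematocrit erythrocytes at 0.1% final parasitemia.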
SARS PLP yeast: inhibitors of SARS-CoV papain-like protease in yeast | 0.19% of 330,000 active | S. cerevisiae expressing SARS-CoV PLpro, growth rescue | Potency, µM (series often up to 32.9 µM), for the others: top-dose activity, positive = growth rescue, usual class: activators | AID 485353; note: 0% is about no effect; nearly all actives have a fitted effect of over 55% in size
RE007 growth inh: less growth of the S. pombe RE007 Vpr strain. S. pombe RE007 Vpr strain, BacTiter-Glo ATP luminescence, 24 h. Potency, µM (doses to about 92.2 µM), inactives show top-dose activity change, negative = less growth, actives largely listed as inhibitors. 0.21% of 360,000 active; active = well fitted falling curve with a large enough effect; inconclusive = small, poorly fitted or top-dose-only effect; inactive = no such curve, though single readings can be large or run the other way; note: % is set by controls: 0 for no effect and ±100 for the full control effect; nearly all actives have a fitted effect of over 50% in size
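Fission yeast strain RE007, carrying one chromosomally integrated HIV-1 vpr copy, was seeded at OD 0.01 in PMG+AL medium with 23 nL pinned compound. After 24 h at 30 °C and 99% humidity, viability was read by BacTiter-Glo luminescence.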
Pf growth 96h: P. falciparum growth inhibition at 96 hour, primary screen for plastid delayed-death inhibitors; P. falciparum luciferase reporter growth, 96 h; Potency, µM (highest dose often 28.7 µM), for the others: top-dose activity change, negative = inhibition, hits mostly inhibitors; 6.9% of 320,000 active; AID 504834; active = well fitted inhibition curve with a large enough effect; inconclusive = small, poorly fitted or top-dose-only effect, or another doubt; inactive = no such curve, though single readings can be large or run the other way; note: % is set by controls: 0 for no effect and ±100 for the full control effect
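Plates of compound plus infected erythrocytes (2% hematocrit, 0.05% parasitemia final) incubate 96 hours, 37 C, 5% CO2. Detection reagent added; reduced luminescence from the parasites' luciferase reporter flags inhibition.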
* = called active by the depositor; ? = inconclusive; / = no result shown; [ ] = remark or other dose. Unless noted, calls come from the whole dose curve. Potency is the fitted concentration of half-maximal effect.

SMILES	NS1 function inh	Pf growth 48h	SARS PLP yeast	RE007 growth inh	Pf growth 96h
COC(=O)C1=C(c2ccc(F)cc2OCc2ccccc2)C[C@@H]2CC[C@H]1N2C(=O)N1CCC(O)(c2ccc(Cl)cc2)CC1	/	/	0%	-1%	/
CCOc1ccc(N=C2NC(=O)C(CC(=O)Nc3ccccc3)S2)cc1 (configuration not stated)	/	8.3µM*	1%	-2%	5%
COC(=O)N/N=C/c1cc(Br)ccc1O	-2%	0%	0%	-18%	?
COc1ccccc1C(=O)Nc1ccc(NC(=O)c2ccco2)cn1	-54%	22%	-7%	-20%	31%
OCCCNc1c2ccccc2nc2ccccc12	-5%	5.2µM*	-3%	-12%	28%
CC(=O)N1CCc2ccc(S(=O)(=O)N3CCc4ccccc43)cc21	0%	13µM*	-1%	14%	10%
COC(=O)C1=C(c2ccc(F)cc2OCc2ccccc2)C[C@@H]2CC[C@H]1N2C(=O)NCCCc1ccccc1	/	12µM*	0%	13%	5.2µM*
CCOC(=O)/C=C/C(=O)Nc1ccc(S(=O)(=O)Nc2cc(C)on2)cc1	3%	10µM*	-3%	-10%	26%
Cc1ccc(OCCC(=O)OCc2csc(CC(=O)Nc3ccccc3C)n2)cc1	-8%	-24%	-9%	-1%	-21%
Cc1ccc(NC(=O)/C=C/C(=O)O)c(NC(=O)c2ccccc2)c1	-2%	22%	-3%	-8%	17%
O=C(N/N=C/c1cc([N+](=O)[O-])ccc1O)C12CC3CC(CC(C3)C1)C2	/	8.3µM*	?	-11%	34%
Cc1ccc(O)c(C(=O)c2cc(C(=O)NCCC(C)C)c(=O)n(CCC(C)C)c2)c1	/	?	-1%	2%	3.3µM*
COC(=O)N1C(=O)[C@@](c2ccccc2)(C2CCCCC2)N1C(=O)OC	-18%	39%	-14%	5%	46%
CCOc1ccc(NC(=O)CCn2c(=O)[nH]c3ccsc3c2=O)cc1	17%	/	-4%	5%	7.4µM*
Cc1ccc(-c2csc(N3CCC[C@@H]3C(=O)NCCn3c(C(F)(F)F)nc4ccccc43)n2)cc1	-18%	?	-14%	-17%	2.3µM*
COC(=O)C1=C(c2ccc(OC)c(OC)c2)C[C@@H]2CC[C@H]1N2C(=O)NCc1cc(C)oc1C(F)(F)F	/	9.3µM*	-6%	13%	?
CCc1nc2ccc(C(=O)Nc3ccc4c(c3)OCC(=O)N4)cn2c1N(C)C(=O)C1CCCCC1	/	/	/	-14%[18.4 µM]	/
CCN(CC)CCCN=C(C)c1c(O)n(C2CCCCC2)c(=O)[nH]c1=O	-7%	4%	3%	6%	6.6µM*
O=C(COc1coc(CN2CCCc3ccccc32)cc1=O)Nc1ccccc1	/	?	-1%	2%	?
CC(C)c1oc(=O)cc2c1[C@@H](O)[C@H]1OC(=O)[C@@]3(C)C[C@@H](O)[C@@H](O)[C@@]2(C)C13 (some centres not stated)	17%	1.5µM*	4%	-7%	1µM*
COc1cc(CN(C)C(C)C(=O)Nc2ccc([N+](=O)[O-])cc2Cl)ccc1OC(F)F (configuration not stated)	-15%	13µM*	27%	4%	?
CC[N+]12CCC(CC1)C(=C(c1ccccc1)c1ccccc1)C2	3%	27%	-1%	-8%	?
COc1ccccc1NC(=O)CSc1nnnn1-c1ccc(C(=O)O)cc1	1%	38%	-2%	4%	12µM*
Cc1ccc(N2C(=O)CC(N3CCc4ccccc43)C2=O)cc1Cl (configuration not stated)	/	27%	-2%	-10%	?
COc1cccc(C(=O)C2CCCN(C3CCOCC3)C2)c1 (configuration not stated)	0%	-2%	0%	7%	2.3µM*
SMILES	NS1 function inh	Pf growth 48h	SARS PLP yeast	RE007 growth inh	Pf growth 96h
Cc1ccc(-n2ncc3c2CC(C)(C)CC3NC(=O)c2c(C)noc2C)cc1 (configuration not stated)	-1%	-18%	5%	4%	?
Cc1cccc(C(=O)NC(C)C(=O)NC(c2nc3ccccc3[nH]2)C(C)C)c1 (configuration not stated)	/	-11%	8%	0%	34%
CCN1C(=O)CC(Sc2ccccc2C(=O)O)C1=O (configuration not stated)	8%	-81%	-1%	5%	/
CCN(CC)C(=O)C1CCCN(Cc2cccc(F)c2)C1 (configuration not stated)	-6%	/	-4%	14%	-11%
CC(C)(C)NC(=S)N1CCC(C(=O)c2ccc(F)cc2)CC1	0%	?	0%	17%	?
O=C(CNS(=O)(=O)c1ccc(Br)cc1)Nc1ccc2c(c1)OCCO2	-9%	7%	-6%	7%	-5%
O=C(CN1CCN(c2ccccn2)CC1)N(c1ccccc1)c1ccc2ccccc2c1	-85%	12µM*	-7%	-11%	5.2µM*
O=S(=O)(c1ccc(F)cc1)N1CCN(C(=S)NCCc2ccccc2)CC1	14%	1.9µM*	3%	12%	?
COc1ccc(-n2c(SCC(=O)Nc3nccs3)nc3sc4c(c3c2=O)CCN(C)C4)cc1	?	?	-5%	0%	?
CCCCC(=O)NCCc1ccc(S(N)(=O)=O)cc1	4%	1%	-2%	6%	-7%[5.75 µM]
C[C@@H]1CCC2[C@@H](C)[C@@H](O)O[C@@H]3O[C@@]4(C)CC[C@@H]1[C@@]23OO4 (some centres not stated)	/	0.0005µM*	/	/	0.0004µM*
COC(=O)C1=C(c2ccc(-c3ccccc3)c(F)c2)C[C@@H]2CC[C@H]1N2C(=O)NC1Cc2ccccc2C1	/	9.3µM*	3%	1%	?
O=C(O)c1cncc(C(=O)O)c1	0%	/	/	/	/
O=C(N/N=C/c1cc([N+](=O)[O-])ccc1Cl)c1cc(-c2ccccc2)nc2ccccc12	1%	?	0%	-4%	?
COc1ccc(C2(c3ccc(OC)cc3)NC(=O)N(CC(=O)Nc3ccc(OC)c(OC)c3)C2=O)cc1	0%	6.6µM*	1%	-13%	?
COc1ccc(Cc2n[nH]c(=O)c3ccccc23)cc1OC	6%	-11%	1%	-5%	0%
COc1cccc(NC(=O)Nc2nc(SC)ns2)c1	-10%	78%	-9%	-1%	91%
CCNC(=S)NC1CC2CCCC(C1)N2CCc1ccccc1 (configuration not stated)	7%	?	1%	0%	8.3µM*
CNC[C@@H]1Oc2cc(Br)ccc2S(=O)(=O)N([C@H](C)CO)C[C@@H]1C	/	/	/	11%	/
COc1ccc(Br)cc1CN(C)CC(O)COc1ccc(Br)cc1 (configuration not stated)	-2%	?	-3%	-15%	?
Cc1nc2cc(C(F)(F)F)ccc2n1C1CCN(Cc2nnnn2Cc2ccc3c(c2)OCO3)CC1	-48%	4.7µM*	-10%	-8%	-1%
Cc1cc2nc(CCN(Cc3cccnc3)C(=S)Nc3ccccc3)[nH]c2cc1C	-3%	12µM*	-5%	-13%	7.4µM*
